Rows were chosen to be rich in hits. Some 2% of all compounds tested hit in one or more screens of this group.
GalR3 antagonist – blocks the human galanin receptor 3. O60755. HEK293 GalR3-CNG cAMP membrane potential fluorescence; galR3 body fused to GalR1 C-terminus. inhibition, % at 3 µM. 360,000 compounds, 0.44% hits. AID 651719;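 active means inhibition above the screen-wide average plus 3 SD, cut at about 13% in these data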;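 further: forskolin and galanin both at EC90 stimulate the cells; cAMP rise reported by CNG channel membrane potential dye signal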
Target sequence (O60755 1-299 limits assumed): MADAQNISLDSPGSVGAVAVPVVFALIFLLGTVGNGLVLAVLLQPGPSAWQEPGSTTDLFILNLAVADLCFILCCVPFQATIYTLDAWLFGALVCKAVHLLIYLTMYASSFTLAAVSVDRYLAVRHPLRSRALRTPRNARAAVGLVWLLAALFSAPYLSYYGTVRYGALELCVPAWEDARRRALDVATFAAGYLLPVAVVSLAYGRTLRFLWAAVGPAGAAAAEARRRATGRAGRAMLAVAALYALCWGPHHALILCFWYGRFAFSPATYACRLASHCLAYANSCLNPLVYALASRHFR
Gli-Sufu block – blocks Gli-Sufu signaling in a luciferase reporter | 340,000 compounds, 0.74% hits | inhibition, % at 5 µM | AID 588413 | Sufu-KO-LIGHT fibroblasts, Gli luciferase reporter luminescence;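 active means inhibition above about 55%, limit read from the data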
697 NFkB inh – lowers PMA/ionomycin-induced NF-kB signal in 697 B cells. 697 B-cell NF-kB luciferase reporter, 16 h. inhibition, % at 4 µM. 330,000 compounds, 0.33% hits; in the data active means inhibition above about 35%
COUP-TFII inh – NR2F2 (human) inhibition, primary screen; P24468; HEK293T NGFI-A luciferase reporter, luminescence; inhibition, % at 8.6 µM; 370,000 compounds, 0.7% hits;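 active means inhibition above a per-plate cutoff, mean inhibition of test wells between control levels plus 3 SD, cut at about 38% in these data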;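 further: cells cotransfected with COUP-TFII expression vector driving the NGFI-A reporter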
Target sequence (P24468 whole entry, looked up): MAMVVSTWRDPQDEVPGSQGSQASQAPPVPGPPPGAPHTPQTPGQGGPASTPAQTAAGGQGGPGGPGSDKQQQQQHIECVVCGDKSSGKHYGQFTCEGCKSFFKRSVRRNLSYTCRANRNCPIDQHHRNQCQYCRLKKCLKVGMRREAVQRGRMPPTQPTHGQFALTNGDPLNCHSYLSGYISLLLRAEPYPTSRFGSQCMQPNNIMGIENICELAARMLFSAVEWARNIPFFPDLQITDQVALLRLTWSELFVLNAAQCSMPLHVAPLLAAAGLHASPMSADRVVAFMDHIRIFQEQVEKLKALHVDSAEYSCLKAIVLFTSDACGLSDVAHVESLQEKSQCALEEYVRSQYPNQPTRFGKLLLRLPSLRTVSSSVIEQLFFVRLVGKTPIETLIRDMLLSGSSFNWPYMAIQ
Jurkat NFkB inh – lowers PMA/ionomycin-induced NF-kB signal in Jurkat cells | AID 435003 | 330,000 compounds, 0.53% hits | PMA/ionomycin-induced NF-kB luciferase reporter, luminescence | inhibition, % at 4 µM; in the data active means inhibition above about 50%
Gal4-VP16 ctr – inhibits VP16 reporter, flagging COUP-TFII antagonist hits; shares compounds with COUP-TFII inh; HEK293 Gal4-VP16 luciferase reporter, luminescence; inhibition, % at 8.5 µM; 2,500 compounds, 25% hits; AID 687007; in the data active means inhibition above about 13%
COUP-TFII conf – confirmation of human COUP-TFII (NR2F2) inhibitors; inhibition, % at 8.5 µM; shares compounds with COUP-TFII inh; HEK293 NGFI-A luciferase reporter, luminescence; 2,500 compounds, 45% hits;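 active means mean inhibition over three repeats above a set limit taken from the earlier primary screen, cut at about 38% in these data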
A number is an active result; 0 = inactive; - = no result given.

SMILES | GalR3 antagonist | Gli-Sufu block | 697 NFkB inh | COUP-TFII inh | Jurkat NFkB inh | Gal4-VP16 ctr | COUP-TFII conf
Cc1ccc(-c2nnc(N3CCC(C)CC3)c3ccccc23)cc1 | 0 | 0 | 0 | 0 | 0 | - | -
CCC1CSC(Nc2ccc(C(=O)/C=C/c3ccc(OC)c(OC)c3)cc2)=N1 (stereo not given) | 0 | 0 | 0 | 61 | 0 | 0 | 0
CS(=O)(=O)N1CCc2cc(-c3csc(NC(=O)Cc4cccs4)n3)ccc21 | 0 | 0 | 0 | 66 | 0 | 0 | 0
Cc1ccc(Cc2c(-c3ccco3)nc3c4ccccc4ccn23)cc1 | 0 | - | - | 41 | - | 0 | 0
O=C(C1CCCN(S(=O)(=O)c2ccc(F)cc2)C1)N1CCN(Cc2ccccc2)CC1 (stereo not given) | - | - | - | 0 | - | - | -
N#C/C(=N/Nc1ccc(OC(F)(F)F)cc1)C(N)=S | 0 | 61 | 0 | 38 | 0 | 0 | 0
FC(F)(F)Oc1ccc(Cn2ccc3ccc(-c4ccc5ccn(Cc6ccc(OC(F)(F)F)cc6)c5c4)cc32)cc1 | - | - | - | 0 | - | - | -
CCCCCCCc1nc2c(=O)n(C)c3ccccc3c2o1 | 0 | 0 | 0 | 0 | 0 | - | -
O=C(COc1ccc(C(=O)c2ccc(F)cc2)cc1)Nc1cccc(S(=O)(=O)N2CCOCC2)c1 | 0 | 0 | 0 | 47.8 | 0 | 0 | 0
O=C(Nc1ccc(S(=O)(=O)N2CCCC2)cc1)c1ccc(OCC2CCCO2)cc1 (stereo not given) | 0 | 0 | 0 | 38 | 0 | 0 | 0
Cn1c(=O)cc(OCCCC(=O)Nc2cc(-c3ccncc3)ccn2)c2ccccc21 | - | - | - | 46 | - | 23 | 40
O=C(c1ccc(F)cc1)C1CCN(c2ncnc3sccc23)CC1 | - | - | - | 63 | - | 0 | 56
CCN1CCN(C(=O)CSc2cc(=O)n(C)c3ccccc23)CC1 | 0 | 0 | 0 | 0 | 0 | - | -
C#CCNC(=O)C[C@@H]1C(=O)N(CCc2ccc(Cl)cc2)/C2=C/CCCCC[C@@]21C(=O)OCC | - | - | - | 0 | - | - | -
CN(CC(=O)Nc1cccc(F)c1)C(=O)c1cccc(S(=O)(=O)N2CCN(c3ccc(F)cc3)CC2)c1 | 0 | 0 | - | 42.2 | - | 0 | 0
Cn1c(=O)cc(OCCCC(=O)Nc2cc(C(F)(F)F)ccn2)c2ccccc21 | - | - | - | 71 | - | 16 | 0
Cc1cc(NNC(=O)c2cccc(C(F)(F)F)c2)nc2c1c(C)nn2C | 0 | 0 | 0 | 50 | 0 | 0 | 43
CC(=O)Nc1ccc2oc(-c3ccccc3)nc2c1 | 0 | 0 | 0 | 0 | 0 | - | -
O=C(Nc1nc(-c2cccs2)c(-c2cccs2)s1)C1(c2ccccc2)CC1 | 0 | 0 | 0 | 0 | 0 | - | -
CC(=O)Oc1ccccc1C(=O)C=Cc1cccc([N+](=O)[O-])c1 | 27.6 | 0 | - | 46.8 | - | 0 | 0
CCc1ccc(-c2nc(CSCC(=O)N3CCN(c4ccccn4)CC3)c(C)o2)cc1 | 0 | 0 | 0 | 52 | 0 | 0 | 0
NS(=O)(=O)c1ccc(CCNc2nn3c(-c4cccc(OC(F)(F)F)c4)cnc3s2)cc1 | 0 | - | - | 71 | - | 14 | 57
C[C@H]1COc2cc(Br)ccc2S(=O)(=O)N1Cc1cn(CCC2OCCCO2)nn1 | - | - | - | 0 | - | - | -
CCOc1ccc(-c2nc(CSCC(=O)N3CCN(c4cccc(OC)c4)CC3)c(C)o2)cc1 | - | 0 | 0 | 66 | 0 | 17 | 44
Clc1cccc(CSc2ncnc3sc4c(c23)CCCC4)c1 | - | - | - | 0 | - | - | -
SMILES | GalR3 antagonist | Gli-Sufu block | 697 NFkB inh | COUP-TFII inh | Jurkat NFkB inh | Gal4-VP16 ctr | COUP-TFII conf
COc1ccc(CCN(C)C(=O)c2cccc(S(=O)(=O)N3CCN(c4ccc(F)cc4)CC3)c2)cc1OC | 0 | 0 | - | 59.3 | - | 0 | 44.7
O=C(Cn1cnc2ccccc21)Nc1ccc2c(c1)OCCCO2 | 0 | 0 | 0 | 39 | 0 | 0 | 0
CCOc1ccc(N2C(=O)CC(N3CCN(C4CCc5ccccc5C4)CC3)C2=O)cc1 (stereo not given) | 0 | 0 | 0 | 0 | 0 | - | -
CCN(CC)S(=O)(=O)c1ccc(/C=C/C(=O)Nc2ccc(F)cc2F)cc1 | 0 | 0 | 0 | 49.8 | 0 | 0 | 0
C=CCN=C1NC(c2cccc(Cl)c2)C(C(=O)OC)=C(C)N1Cc1cccc(C(F)(F)F)c1 (stereo not given) | 0 | - | - | 0 | - | - | -
O=C(CSc1ncccc1C(=O)O)Nc1ccc2c(c1)OCCO2 | 0 | 0 | 0 | 55 | 0 | 0 | 0
CN(CC(=O)Nc1ccccc1Cl)C(=O)c1cccc(S(=O)(=O)N2CCN(Cc3ccccc3)CC2)c1 | 0 | 0 | 0 | 48.0 | 0 | 0 | 0
CCCCn1nnnc1SCC(=O)Nc1ccc(F)cc1 | 0 | 0 | 0 | 0 | 0 | - | -
Cc1cccc(NC(=O)CSc2nc3ccccc3c(=O)n2C)c1 | 0 | 0 | 0 | 41 | 0 | 0 | 0
COc1ccc(S(=O)(=O)Nc2ccccc2C(=O)NC2CC2)cc1NC(C)=O | 0 | 0 | 0 | 0 | 0 | - | -
O=C(Nc1ncccc1O)c1cccc(S(=O)(=O)N2CCN(c3ccc(F)cc3)CC2)c1 | 0 | 0 | 0 | 0 | 0 | - | -
CCCS(=O)(=O)N1CCN(Cc2ccccc2C(F)(F)F)CC1 | 0 | 0 | 0 | 0 | 0 | - | -
CC(Oc1ccc(Cl)cc1)C(=O)/C=C/N(C)C (stereo not given) | 0 | 0 | 0 | 0 | 0 | - | -
COC(=O)[C@]12CCCCC=C1N(Cc1ccc(OC)cc1)C(=O)[C@@H]2CC(=O)NCc1cccs1 | - | - | - | 0 | - | - | -
O=c1c2ccccc2cnn1-c1nc2ccccc2[nH]1 | 0 | 81 | - | 96 | - | 53 | 70
COc1ccccc1CNc1nc(NCC2CC2)nc2ccsc12 | 0 | - | - | 47 | - | 0 | 0
S=c1nc(C2COc3ccccc3O2)[nH][nH]1 (stereo not given) | 0 | 0 | 0 | 0 | 0 | - | -
CCCS(=O)(=O)c1cnc(C2COc3ccccc3O2)nc1N (stereo not given) | 0 | 0 | 0 | 72 | 0 | 42 | 79
Nc1ccc(Oc2ccccc2-c2ccccc2)cc1 | 0 | 0 | 0 | 78.2 | 0 | 76.8 | 73.3
CC1(C(=O)Nc2cccc(C#N)c2)CCN1C(=O)Cc1ccc(-c2ccccc2)cc1 (stereo not given) | 0 | - | - | 52 | - | 0 | 0
O=S(Cc1ccc(Br)cc1)Cc1nnc(SCc2ccc(Br)cc2)n1-c1ccccc1 (stereo not given) | 0 | 0 | 0 | 44 | 0 | 0 | 0
COc1ccc(OCCNC(=O)c2ccc3nc(C)c(N(C)C(=O)CCc4ccccc4)n3c2)cc1 | 0 | - | - | 85.2 | - | 0 | 0
COc1ccccc1CNc1nc(NCc2ccccc2OC)c2sccc2n1 | 0 | - | - | 53 | - | 0 | 0
COc1ccc(NC(=O)c2ccc(CN3CCc4ccccc4C3)cc2)cc1OC | 0 | 0 | 0 | 0 | 0 | - | -
CN(CC(=O)Nc1ccccc1Cl)C(=O)c1cccc(S(=O)(=O)N2CCN(c3ccccc3)CC2)c1 | 0 | 0 | - | 43.1 | - | 0 | 0
O=C(CSc1ncnc2ccccc12)Nc1ccc2c(c1)OCCO2 | 0 | 0 | 0 | 0 | 0 | - | -
CN(C(=O)CN1CCN(c2cc(-c3ccc(-c4ccccc4)cc3)ncn2)CC1)c1ccccc1 | 0 | - | - | 53.8 | - | 0 | 0
CCCC1CCC2(CC1)CCC2OC(=S)Nc1ccc(Cl)cc1 (stereo not given) | - | - | - | 0 | - | - | -

Compound activity deposited in PubChem by several laboratories.
